From PubChem BioAssay (NCI)
The panel holds about 83,000 compounds, 20% with a hit somewhere; the sample as a whole holds those more often.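 Interpretation: 100, growth as untreated; towards 0, rising growth inhibition; 0, no net growth; 0 to -100, cell death. Compounds scoring below 10 were considered active.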 Values without a mark were called inactive. The source made the active and inactive calls.

What was measured:
Assay in all cases: NCI-60 one-dose screen, 48 h (100 = growth as untreated, 0 = no growth, -100 = all killed)
Conditions in all cases: 10 µM unless noted
NCI-H23 lung = system: NCI-H23 lung
NCI-H226 lung = system: NCI-H226 lung
NCI-H322M lung = system: NCI-H322M lung
HOP-62 NSCLC = system: HOP-62 NSCLC
NCI-H460 lung = system: NCI-H460 lung
HOP-92 NSCLC = system: HOP-92 NSCLC
NCI-H522 lung = system: NCI-H522 lung
A549/ATCC NSCLC = system: A549/ATCC NSCLC
786-0 renal = system: 786-0 renal
COLO 205 colon = system: COLO 205 colon

SMILES	growth (NCI-H23 lung)	growth (NCI-H226 lung)	growth (NCI-H322M lung)	growth (HOP-62 NSCLC)	growth (NCI-H460 lung)	growth (HOP-92 NSCLC)	growth (NCI-H522 lung)	growth (A549/ATCC NSCLC)	growth (786-0 renal)	growth (COLO 205 colon)
COc1ccc(-c2nsc3c2NC(=O)CC3c2ccc3c(c2)OCO3)cc1 (centres undefined)	35.1%	68.4%	43.9%	31.2%	19.1%	2.96% (active)	-30.1% (active)	26.6%	57.5%	-14.4% (active)
CCSc1ccc([C@@H]2[C@@H](N)C(=O)N2c2cc(OC)c(OC)c(OC)c2)cc1	35.9%	59.4%	45.7%	41.8%	12.2%	113%	18.7%	30.5%	31.7%	-5.46% (active)
COc1ccc(-n2nc(C(=O)NCC(=O)Nc3nc4cc(OC)ccc4s3)c3ccccc3c2=O)cc1	19.5%	-11.1% (active)	31.4%	-78.7% (active)	1.04% (active)	-34.9% (active)	-9.83% (active)	0.477% (active)	20.4%	32.7%
N#Cc1c(NN)n(C2OC(CO)C(O)C2O)c2ncnc(N)c12 (centres undefined)	2.93% (active)	25.7%	-19.8% (active)	-0.156% (active)	-13.4% (active)	-18.9% (active)	-57% (active)	6.43% (active)	26.1%	-32.7% (active)
COc1ccc(C(=O)c2cc(C)c(OC)c(C)c2)cc1OC(=O)CCl	29.1%	52.8%	42.7%	17.8%	6.67% (active)	96.5%	-40.2% (active)	14.6%	16.2%	9.62% (active)
COc1ccc(C2CC(c3cccc(Nc4ccnc5cc(Cl)ccc45)c3)=NN2c2ccc(Cl)cc2)cc1 (centres undefined)	84.4%	83.6%	72.4%	88.7%	47.6%	68.5%	90.4%	70.6%	74.4%	73.9%
Cc1ccc(NC(=O)Cn2nncc2CN2C(=O)CSC2=O)cc1C	96.8%	90.7%	103%	98.5%	105%	112%	94.8%	102%	108%	106%
C#CC[C@@H]1C[C@]2(C)[C@H]3CC=C4[C@H]5[C@@H](C)[C@H](C)CC[C@]5(C(=O)NCCCCN)CC[C@@]4(C)[C@]3(C)CC[C@H]2C(C)(C)[C@H]1OC(C)=O	94.8%	87.1%	92.4%	89.2%	1.45% (active)	44.1%	81.7%	72.6%	79.9%	6.68% (active)
CC(C)CC(NC(=O)C(CCCN=C(N)N)NC(=O)OCc1ccccc1)C(=O)NC(CNC(=O)/C=C/c1ccccc1)C(C)C (centres undefined)	109%	100%	104%	107%	108%	89.2%	98.7%	108%	101%	117%
CC1(C)CC[C@]2(C(=O)N3CCNCC3)CC[C@]3(C)C(=CC[C@@H]4[C@@]5(C)CCC(=O)C(C)(C)[C@@H]5CC[C@]43C)[C@@H]2C1	103%	99.4%	108%	97.3%	109%	109%	94.5%	102%	102%	105%
O=C(/C=C/c1ccccc1)n1c(-c2ccccc2)nc2ccccc21	101%	101%	108%	105%	103%	91.6%	102%	101%	100%	109%
COc1ccc(-c2nn(-c3cccc(Cl)c3)cc2/C=C2\C(=N)N(c3ccccc3)N=C2N)cc1	51.2%	40.8%	44.9%	65.8%	6.92% (active)	96.2%	51.5%	36.6%	29.1%	-22.8% (active)
CN(C)c1ccc(N2Cc3ccccc3OC3=C2C(=O)c2c(O)ccc(O)c2C3=O)cn1	-36.7% (active)	6.21% (active)	-7.76% (active)	-45.8% (active)	1.55% (active)	-65.2% (active)	-54.2% (active)	-19.7% (active)	-88.9% (active)	-81.9% (active)
[O-]/[N+](=C\c1ccccc1)CC1(O)CCCCC1	104%	99.5%	112%	109%	103%	78%	93.7%	101%	109%	117%
O=c1[nH]c2cc(Cl)c(Cl)cc2o1	108%	90.5%	109%	96.8%	109%	101%	103%	114%	97.1%	123%
Cc1nc2ccc(Nc3nc(N4CCOCC4)nc(N4CCN(C)CC4)n3)cc2n1Cc1ccccc1	92%	95.8%	76.1%	86.6%	97.8%	64.5%	93.2%	85.1%	72.8%	73.2%
Nc1nc(N)c2c(n1)NC(c1sc(Cl)nc1Cl)CC(c1ccc3c(c1)OCO3)=N2 (centres undefined)	39.9%	82.7%	72.6%	34.5%	13.2%	56%	-28.3% (active)	36.4%	38.1%	7.12% (active)
CC(C)N=C1CCCC1C(=S)SSC(=S)C1CCCC1=NC(C)C (centres undefined)	75.5%	90.6%	86.7%	24.5%	47.5%	103%	8.07% (active)	71.1%	91.4%	88.8%
CCCCCCCCCCCCCC(=S)NCCCC[C@H](NC(=O)OCc1ccccc1)C(=O)Nc1ccccc1	37.2%	60.8%	95.2%	58.4%	45.5%	19.8%	27.6%	49.3%	48.8%	55.6%
O=C(Cn1nncc1CN1C(=O)CSC1=O)Nc1ccc(F)cc1	97.3%	95.7%	102%	97.2%	103%	104%	93.5%	102%	102%	107%
O=C(c1ccccc1)N(CCCCl)C(=O)N(CCCCl)C(=O)c1ccccc1	83.1%	94.9%	92.9%	86.7%	108%	70.1%	88.1%	87.7%	94.6%	102%
O=C1C=CC(=O)N1CO	124%	113%	117%	115%	123%	120%	103%	109%	113%	149%
COc1ccc2[nH]c(O)c(/C=c3/ccc4c(c3)N=C(c3ccc(C(F)(F)F)cc3)N=4)c2c1	82.4%	96.9%	76.1%	100%	53.5%	71.9%	89.6%	66.4%	37.3%	102%
COS(=O)(=O)CCN(CCOS(C)(=O)=O)S(C)(=O)=O	105%	100%	108%	109%	101%	89.1%	78.2%	90.1%	97.9%	117%
CCN(C(=O)Nc1cccc2ccccc12)c1ccccc1	98.3%	98.1%	102%	93.6%	115%	96.3%	100%	98.7%	106%	105%
CC(C)(C)NC(=O)C(OC(=O)C1CCc2cc(F)ccc2O1)c1ccccc1Cl (centres undefined)	93.5%	95.6%	95.6%	94.4%	104%	89%	82.4%	98.6%	100%	130%
CC1(C)C2CCC(O)(C(=O)O)C1C2 (centres undefined)	113%	113%	95.9%	113%	116%	117%	117%	–	107%	127%
COC1CC(N)C2OC(c3ccccc3)OCC2O1 (centres undefined)	103%	104%	107%	114%	103%	136%	98.7%	97.9%	103%	113%
